# Assay results taken from article PMC8384837, “Expanding the binding specificity for RNA recognition by a PUF domain”.
# Experiments:
# Assay in all cases: yeast three-hybrid, YBZ-1, SC-Leu-His + 0.5 mM 3-AT, 4 days
# Conditions in all cases: tags: N-Gal4 AD-HA kept; label: inside an RPR1-promoter hybrid RNA with tandem MS2 sites; ssRNA
# PUM1 PUF domain R3-LWE = PUM1 PUF domain R3-LWE (Homo sapiens, UniProt Q14671 828-1176, C935L;R936W;Q939E)
# Outline: (§1)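 The interaction score is the log change in how often each variant appears, from input to selection. Frequencies came from PCR-amplified, Illumina-sequenced repeat regions of Pumilio-1 PUF domain libraries grown in strain YBZ-1 (LexA–MS2 coat fusion, HIS3 reporter) alongside matching RNA elements. Input plates were SC-Leu and selection plates were SC-Leu-His + 0.5 mM 3-AT, each for four days, and the log2 calculation used a pseudocount of 1 where a variant was absent.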
# PUM1 PUF domain R5-RQI = PUM1 PUF domain R5-RQI (Homo sapiens, UniProt Q14671 828-1176, C1007R;R1008Q;Q1011I)
# Outline: as §1
# PUM1 PUF domain R5-KAE = PUM1 PUF domain R5-KAE (Homo sapiens, UniProt Q14671 828-1176, C1007K;R1008A;Q1011E)
# Outline: as §1
# PUM1 PUF domain R5-MPR = PUM1 PUF domain R5-MPR (Homo sapiens, UniProt Q14671 828-1176, C1007M;R1008P;Q1011R)
# Outline: as §1
# PUM1 PUF domain R4-PFK = PUM1 PUF domain R4-PFK (Homo sapiens, UniProt Q14671 828-1176, N971P;H972F;Q975K)
# Outline: as §1
# PUM1 PUF domain R8-RWD = PUM1 PUF domain R8-RWD (Homo sapiens, UniProt Q14671 828-1176, N1122R;Y1123W;Q1126D)
# Outline: as §1
# PUM1 PUF domain R1-KDS = PUM1 PUF domain R1-KDS (Homo sapiens, UniProt Q14671 828-1176, S863K;R864D;Q867S)
# Outline: as §1
# PUM1 PUF domain R3-RER = PUM1 PUF domain R3-RER (Homo sapiens, UniProt Q14671 828-1176, C935R;R936E;Q939R)
# Outline: as §1
# PUM1 PUF domain R4-PHK = PUM1 PUF domain R4-PHK (Homo sapiens, UniProt Q14671 828-1176, N971P;Q975K)
# Outline: as §1
# PUM1 PUF domain R4-APR = PUM1 PUF domain R4-APR (Homo sapiens, UniProt Q14671 828-1176, N971A;H972P;Q975R)
# Outline: as §1
# Chain of PUM1 PUF domain R3-LWE (Q14671 828-1176 C935L/R936W/Q939E): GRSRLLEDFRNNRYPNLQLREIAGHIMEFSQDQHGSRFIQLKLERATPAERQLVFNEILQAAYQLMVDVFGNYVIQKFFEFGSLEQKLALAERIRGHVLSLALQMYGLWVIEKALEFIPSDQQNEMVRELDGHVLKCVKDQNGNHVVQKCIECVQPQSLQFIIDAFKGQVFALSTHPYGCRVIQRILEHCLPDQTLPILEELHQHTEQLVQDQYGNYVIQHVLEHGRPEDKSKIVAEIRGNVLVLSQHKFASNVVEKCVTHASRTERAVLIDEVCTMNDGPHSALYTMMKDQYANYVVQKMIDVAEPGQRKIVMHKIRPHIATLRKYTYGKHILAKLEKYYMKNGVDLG
# Chain of PUM1 PUF domain R4-PFK (Q14671 828-1176 N971P/H972F/Q975K): as the sequence (Q14671 828-1176 C935L/R936W/Q939E) above, with L108C, W109R, E112Q, N144P, H145F, Q148K counted along it
# Chain of PUM1 PUF domain R5-KAE (Q14671 828-1176 C1007K/R1008A/Q1011E): as the sequence (Q14671 828-1176 C935L/R936W/Q939E) above, with L108C, W109R, E112Q, C180K, R181A, Q184E counted along it
# Chain of PUM1 PUF domain R4-APR (Q14671 828-1176 N971A/H972P/Q975R): as the sequence (Q14671 828-1176 C935L/R936W/Q939E) above, with L108C, W109R, E112Q, N144A, H145P, Q148R counted along it
# Chain of PUM1 PUF domain R8-RWD (Q14671 828-1176 N1122R/Y1123W/Q1126D): as the sequence (Q14671 828-1176 C935L/R936W/Q939E) above, with L108C, W109R, E112Q, N295R, Y296W, Q299D counted along it
# Chain of PUM1 PUF domain R1-KDS (Q14671 828-1176 S863K/R864D/Q867S): as the sequence (Q14671 828-1176 C935L/R936W/Q939E) above, with S36K, R37D, Q40S, L108C, W109R, E112Q counted along it
# Chain of PUM1 PUF domain R5-MPR (Q14671 828-1176 C1007M/R1008P/Q1011R): as the sequence (Q14671 828-1176 C935L/R936W/Q939E) above, with L108C, W109R, E112Q, C180M, R181P, Q184R counted along it
# Chain of PUM1 PUF domain R5-RQI (Q14671 828-1176 C1007R/R1008Q/Q1011I): as the sequence (Q14671 828-1176 C935L/R936W/Q939E) above, with L108C, W109R, E112Q, C180R, R181Q, Q184I counted along it
# Chain of PUM1 PUF domain R3-RER (Q14671 828-1176 C935R/R936E/Q939R): as the sequence (Q14671 828-1176 C935L/R936W/Q939E) above, with L108R, W109E, E112R counted along it
# Chain of PUM1 PUF domain R4-PHK (Q14671 828-1176 N971P/Q975K): as the sequence (Q14671 828-1176 C935L/R936W/Q939E) above, with L108C, W109R, E112Q, N144P, Q148K counted along it
sequence,measurement,setting,value
GGCUAGAACUAGUGGAUCCCCCGGCGCCCGGCGGCUCGAGCCCGGGUAAGUGUAAGUAGUCUGCAUGCCGCCGGGCGCCAUGCCUGCAGGUCGACUCUAGAAAACAUG,binding signal,PUM1 PUF domain R3-LWE,5.48 log2 enrichment (interaction score)
GGCUAGAACUAGUGGAUCCCCCGGCGCCCGGCGGCUCGAGCCCGGGUAAGUGUCAAUAGUCUGCAUGCCGCCGGGCGCCAUGCCUGCAGGUCGACUCUAGAAAACAUG,binding signal,PUM1 PUF domain R5-RQI,2.06 log2 enrichment (interaction score)
same,binding signal,PUM1 PUF domain R5-KAE,3.8 log2 enrichment (interaction score)
same,binding signal,PUM1 PUF domain R5-MPR,2.13 log2 enrichment (interaction score)
GGCUAGAACUAGUGGAUCCCCCGGCGCCCGGCGGCUCGAGCCCGGGUAAGUGUAAAUAGUCUGCAUGCCGCCGGGCGCCAUGCCUGCAGGUCGACUCUAGAAAACAUG,binding signal,PUM1 PUF domain R4-PFK,4.17 log2 enrichment (interaction score)
same,binding signal,PUM1 PUF domain R3-LWE,3.37 log2 enrichment (interaction score)
same,binding signal,PUM1 PUF domain R5-MPR,1.45 log2 enrichment (interaction score)
same,binding signal,PUM1 PUF domain R8-RWD,2.26 log2 enrichment (interaction score)
GGCUAGAACUAGUGGAUCCCCCGGCGCCCGGCGGCUCGAGCCCGGGUAAGUGUAAAUCGUCUGCAUGCCGCCGGGCGCCAUGCCUGCAGGUCGACUCUAGAAAACAUG,binding signal,PUM1 PUF domain R1-KDS,2.96 log2 enrichment (interaction score)
GGCUAGAACUAGUGGAUCCCCCGGCGCCCGGCGGCUCGAGCCCGGGUAAGUGUAAUUAGUCUGCAUGCCGCCGGGCGCCAUGCCUGCAGGUCGACUCUAGAAAACAUG,binding signal,PUM1 PUF domain R3-LWE,1.78 log2 enrichment (interaction score)
same,binding signal,PUM1 PUF domain R3-RER,4.06 log2 enrichment (interaction score)
GGCUAGAACUAGUGGAUCCCCCGGCGCCCGGCGGCUCGAGCCCGGGUAAGUGUAAAUGGUCUGCAUGCCGCCGGGCGCCAUGCCUGCAGGUCGACUCUAGAAAACAUG,binding signal,PUM1 PUF domain R1-KDS,2.77 log2 enrichment (interaction score)
GGCUAGAACUAGUGGAUCCCCCGGCGCCCGGCGGCUCGAGCCCGGGUAAGUGUACAUAGUCUGCAUGCCGCCGGGCGCCAUGCCUGCAGGUCGACUCUAGAAAACAUG,binding signal,PUM1 PUF domain R4-PFK,4.33 log2 enrichment (interaction score)
same,binding signal,PUM1 PUF domain R4-PHK,3.9 log2 enrichment (interaction score)
same,binding signal,PUM1 PUF domain R4-APR,2.91 log2 enrichment (interaction score)
GGCUAGAACUAGUGGAUCCCCCGGCGCCCGGCGGCUCGAGCCCGGGUAAGCGUAAAUAGUCUGCAUGCCGCCGGGCGCCAUGCCUGCAGGUCGACUCUAGAAAACAUG,binding signal,PUM1 PUF domain R8-RWD,2.45 log2 enrichment (interaction score)
GGCUAGAACUAGUGGAUCCCCCGGCGCCCGGCGGCUCGAGCCCGGGUAAGUGUUAAUAGUCUGCAUGCCGCCGGGCGCCAUGCCUGCAGGUCGACUCUAGAAAACAUG,binding signal,PUM1 PUF domain R5-RQI,4.62 log2 enrichment (interaction score)
same,binding signal,PUM1 PUF domain R5-KAE,2.99 log2 enrichment (interaction score)
GGCUAGAACUAGUGGAUCCCCCGGCGCCCGGCGGCUCGAGCCCGGGUAAGUGUAUAUAGUCUGCAUGCCGCCGGGCGCCAUGCCUGCAGGUCGACUCUAGAAAACAUG,binding signal,PUM1 PUF domain R4-PFK,6.46 log2 enrichment (interaction score)
same,binding signal,PUM1 PUF domain R4-APR,2.82 log2 enrichment (interaction score)
